Assay results as given in the supplement of paper PMC10849652.
About 7,900 targets were measured; listed, in parts, are those with a hit and a random draw of the rest. About 0.6% of all pairs of compound and target were hits. Values without a mark were called inactive.

Tests used:
Assay in all cases: log2 fold change, soluble protein after heating vs DMSO (PISA); higher = thermal stabilisation; K562 cells, 10 uM, 30 min; active = over 0.2 and 3.5 SD of the protein, either way, in both replicates (recomputed)
[1] = compound: CS(=O)(=O)c1ccc(-c2cnc(N)c(C(=O)Nc3ccccc3)n2)cc1
Method in brief: (§1)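 Thermal stability values are relative to control samples and come from duplicates. They are expressed as log2 fold changes. For measurement, K562 cells (2×10^6 cells/mL) received 10 μM compound for 30 min, and aliquots were heated for 3 min over 48°C-58°C, pooled, and extracted at 4°C in PBS with 0.5% NP-40. Soluble protein, the supernatant after 21,000xg for 90 min, was quantified by TMTpro 16plex LC-MS/MS with equalised channel sums.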

crizotinib = compound: C[C@@H](Oc1cc(-c2cnn(C3CCNCC3)c2)cnc1N)c1c(Cl)ccc(F)c1Cl [crizotinib]
Method in brief: as §1

[2] = compound: C[C@@H]1COCCN1C2=NC(=NC(=C2)C3(CC3)S(=O)(=O)C)C4=C5C=CNC5=CC=C4
Method in brief: as §1

[3] = compound: C[C@H](C1=CC=C(C=C1)C(=O)NC2=C3C=CNC3=NC=C2)N
Method in brief: as §1

duvelisib = compound: C[C@H](Nc1ncnc2nc[nH]c12)c1cc2cccc(Cl)c2c(=O)n1-c1ccccc1 [duvelisib]
Method in brief: as §1

gandotinib = compound: Cc1cc(Nc2cc(CN3CCOCC3)c3nc(C)c(Cc4ccc(Cl)cc4F)n3n2)n[nH]1 [gandotinib]
Method in brief: as §1

tozasertib = compound: Cc1cc(Nc2cc(N3CCN(C)CC3)nc(Sc3ccc(NC(=O)C4CC4)cc3)n2)n[nH]1 [tozasertib]
Method in brief: as §1

[4] = compound: Cc1cc(SCc2sc(-c3ccc(C(F)(F)F)cc3)nc2C)ccc1OCC(=O)O
Method in brief: as §1

doramapimod = compound: Cc1ccc(-n2nc(C(C)(C)C)cc2NC(=O)Nc2ccc(OCCN3CCOCC3)c3ccccc23)cc1 [doramapimod]
Method in brief: as §1

ispinesib = compound: Cc1ccc(C(=O)N(CCCN)[C@@H](c2nc3cc(Cl)ccc3c(=O)n2Cc2ccccc2)C(C)C)cc1 [ispinesib]
Method in brief: as §1

bafetinib = compound: Cc1ccc(NC(=O)c2ccc(CN3CC[C@H](N(C)C)C3)c(C(F)(F)F)c2)cc1Nc1nccc(-c2cncnc2)n1 [bafetinib]
Method in brief: as §1

[5] = compound: Cc1cccc(CC(=O)N2CCc3c2ccc(-c2cn(C)c4ncnc(N)c24)c3F)n1
Method in brief: as §1

nilotinib = compound: Cc1cn(-c2cc(NC(=O)c3ccc(C)c(Nc4nccc(-c5cccnc5)n4)c3)cc(C(F)(F)F)c2)cn1 [nilotinib]
Method in brief: as §1

[6] = compound: Cc1nc(Nc2n[nH]c3c2CN(C(=O)N[C@H](CN(C)C)c2ccccc2)C3(C)C)c2sccc2n1
Method in brief: as §1

dasatinib = compound: Cc1nc(Nc2ncc(C(=O)Nc3c(C)cccc3Cl)s2)cc(N2CCN(CCO)CC2)n1 [dasatinib]
Method in brief: as §1

[7] = compound: Cc1ncc(-c2ccnc(Nc3ccc(S(C)(=O)=O)cc3)n2)n1C(C)C
Method in brief: as §1

[8] = compound: Cn1cc(-c2ccc3c(c2)CCN3C(=O)Cc2cccc(C(F)(F)F)c2)c2c(N)ncnc21
Method in brief: as §1

[9] = compound: Cn1cc(-c2ccc3nnc(C(F)(F)c4ccc5ncccc5c4)n3n2)cn1
Method in brief: as §1

tipifarnib = compound: Cn1cncc1[C@@](N)(c1ccc(Cl)cc1)c1ccc2c(c1)c(-c1cccc(Cl)c1)cc(=O)n2C [tipifarnib]
Method in brief: as §1

mubritinib = compound: FC(F)(F)c1ccc(/C=C/c2nc(COc3ccc(CCCCn4ccnn4)cc3)co2)cc1 [mubritinib]
Method in brief: as §1

Chain of UniProt Q96I24 (Q96I24 whole entry, looked up): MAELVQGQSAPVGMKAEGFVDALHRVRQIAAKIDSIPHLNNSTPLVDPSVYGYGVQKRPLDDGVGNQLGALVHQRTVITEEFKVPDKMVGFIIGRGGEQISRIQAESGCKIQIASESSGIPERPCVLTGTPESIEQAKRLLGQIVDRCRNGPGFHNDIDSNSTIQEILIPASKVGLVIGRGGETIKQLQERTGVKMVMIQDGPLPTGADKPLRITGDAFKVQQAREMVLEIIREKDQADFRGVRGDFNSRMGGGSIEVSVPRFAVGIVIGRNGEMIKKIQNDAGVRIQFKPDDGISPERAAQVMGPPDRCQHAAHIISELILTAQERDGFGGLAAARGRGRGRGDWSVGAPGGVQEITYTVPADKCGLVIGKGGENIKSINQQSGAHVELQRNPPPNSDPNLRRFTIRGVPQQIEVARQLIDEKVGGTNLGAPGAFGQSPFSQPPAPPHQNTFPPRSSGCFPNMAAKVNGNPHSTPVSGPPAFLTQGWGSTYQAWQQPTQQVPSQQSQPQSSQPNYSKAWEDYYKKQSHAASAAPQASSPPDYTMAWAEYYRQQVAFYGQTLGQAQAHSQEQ
Chain of UniProt Q12894 (Q12894 whole entry, looked up): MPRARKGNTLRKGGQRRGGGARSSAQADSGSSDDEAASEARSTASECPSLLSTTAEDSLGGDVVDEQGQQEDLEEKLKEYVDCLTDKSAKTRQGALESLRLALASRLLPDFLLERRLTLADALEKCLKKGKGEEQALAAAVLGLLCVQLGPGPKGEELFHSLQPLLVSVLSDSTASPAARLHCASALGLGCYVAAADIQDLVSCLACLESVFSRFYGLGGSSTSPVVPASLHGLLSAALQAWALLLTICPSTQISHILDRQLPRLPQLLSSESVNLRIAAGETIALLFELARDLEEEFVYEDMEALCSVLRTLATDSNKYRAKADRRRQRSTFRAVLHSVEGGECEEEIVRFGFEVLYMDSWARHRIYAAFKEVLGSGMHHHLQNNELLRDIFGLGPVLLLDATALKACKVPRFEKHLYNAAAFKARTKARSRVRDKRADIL
Chain of UniProt P11142 (P11142 whole entry, looked up): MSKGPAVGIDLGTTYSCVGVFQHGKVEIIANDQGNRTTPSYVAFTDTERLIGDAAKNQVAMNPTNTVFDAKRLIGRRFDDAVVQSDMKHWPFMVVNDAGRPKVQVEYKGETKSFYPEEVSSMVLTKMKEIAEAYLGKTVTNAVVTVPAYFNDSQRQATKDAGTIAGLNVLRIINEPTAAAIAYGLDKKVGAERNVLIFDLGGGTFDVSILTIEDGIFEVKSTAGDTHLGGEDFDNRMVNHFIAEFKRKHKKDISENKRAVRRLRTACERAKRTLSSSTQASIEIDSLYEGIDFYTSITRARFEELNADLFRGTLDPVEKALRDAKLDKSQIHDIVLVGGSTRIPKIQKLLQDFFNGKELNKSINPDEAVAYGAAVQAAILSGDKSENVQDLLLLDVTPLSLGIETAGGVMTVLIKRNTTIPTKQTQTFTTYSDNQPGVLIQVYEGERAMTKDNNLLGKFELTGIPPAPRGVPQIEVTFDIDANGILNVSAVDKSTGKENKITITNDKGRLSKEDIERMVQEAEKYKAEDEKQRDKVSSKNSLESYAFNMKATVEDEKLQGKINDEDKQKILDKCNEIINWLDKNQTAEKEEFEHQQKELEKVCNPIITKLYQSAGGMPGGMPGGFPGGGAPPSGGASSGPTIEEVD
Chain of UniProt P16278 (P16278 whole entry, looked up): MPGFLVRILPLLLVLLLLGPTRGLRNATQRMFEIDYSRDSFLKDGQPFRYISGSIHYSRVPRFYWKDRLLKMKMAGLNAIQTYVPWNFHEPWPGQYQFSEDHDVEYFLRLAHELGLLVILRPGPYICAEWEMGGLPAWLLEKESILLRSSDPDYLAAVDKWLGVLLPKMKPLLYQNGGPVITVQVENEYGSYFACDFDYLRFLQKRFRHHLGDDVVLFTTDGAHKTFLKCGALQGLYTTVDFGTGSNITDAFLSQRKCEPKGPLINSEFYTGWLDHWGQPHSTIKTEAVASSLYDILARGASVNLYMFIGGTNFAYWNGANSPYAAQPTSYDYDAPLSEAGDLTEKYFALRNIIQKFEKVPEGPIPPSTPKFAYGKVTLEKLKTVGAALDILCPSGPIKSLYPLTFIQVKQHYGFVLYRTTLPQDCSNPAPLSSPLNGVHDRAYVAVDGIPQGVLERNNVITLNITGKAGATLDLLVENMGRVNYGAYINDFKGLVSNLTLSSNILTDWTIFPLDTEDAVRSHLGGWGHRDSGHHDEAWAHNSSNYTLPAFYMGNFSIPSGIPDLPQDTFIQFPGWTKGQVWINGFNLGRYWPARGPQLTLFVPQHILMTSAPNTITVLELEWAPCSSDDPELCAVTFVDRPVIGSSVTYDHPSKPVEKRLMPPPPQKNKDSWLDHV
Chain of UniProt O00291 (O00291 whole entry, looked up): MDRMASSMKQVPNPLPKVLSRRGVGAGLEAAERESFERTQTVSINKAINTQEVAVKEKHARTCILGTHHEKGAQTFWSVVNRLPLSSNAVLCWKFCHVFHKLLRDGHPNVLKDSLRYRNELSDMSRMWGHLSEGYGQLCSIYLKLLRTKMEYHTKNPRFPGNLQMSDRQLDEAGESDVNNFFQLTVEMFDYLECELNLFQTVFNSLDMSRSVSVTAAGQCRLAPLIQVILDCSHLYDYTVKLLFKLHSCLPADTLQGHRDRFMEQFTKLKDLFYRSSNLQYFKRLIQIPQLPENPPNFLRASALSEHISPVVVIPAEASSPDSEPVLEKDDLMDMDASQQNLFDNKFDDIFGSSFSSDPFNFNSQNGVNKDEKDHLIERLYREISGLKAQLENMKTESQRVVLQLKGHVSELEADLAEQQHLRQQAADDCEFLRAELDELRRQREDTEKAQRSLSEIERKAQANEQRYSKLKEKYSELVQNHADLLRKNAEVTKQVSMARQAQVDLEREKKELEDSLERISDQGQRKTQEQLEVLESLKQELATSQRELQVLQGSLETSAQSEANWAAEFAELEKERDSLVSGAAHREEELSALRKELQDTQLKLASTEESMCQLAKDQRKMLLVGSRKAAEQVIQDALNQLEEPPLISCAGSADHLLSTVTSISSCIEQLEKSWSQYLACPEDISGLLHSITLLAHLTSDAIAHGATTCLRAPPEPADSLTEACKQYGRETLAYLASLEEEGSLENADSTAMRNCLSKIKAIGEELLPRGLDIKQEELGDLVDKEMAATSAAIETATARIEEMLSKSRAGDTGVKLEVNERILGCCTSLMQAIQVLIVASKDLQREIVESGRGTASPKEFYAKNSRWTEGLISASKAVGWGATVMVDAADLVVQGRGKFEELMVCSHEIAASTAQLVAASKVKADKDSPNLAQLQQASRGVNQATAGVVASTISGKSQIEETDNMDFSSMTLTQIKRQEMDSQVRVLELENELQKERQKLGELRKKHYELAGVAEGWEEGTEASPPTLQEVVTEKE
Chain of UniProt P29083 (P29083 whole entry, looked up): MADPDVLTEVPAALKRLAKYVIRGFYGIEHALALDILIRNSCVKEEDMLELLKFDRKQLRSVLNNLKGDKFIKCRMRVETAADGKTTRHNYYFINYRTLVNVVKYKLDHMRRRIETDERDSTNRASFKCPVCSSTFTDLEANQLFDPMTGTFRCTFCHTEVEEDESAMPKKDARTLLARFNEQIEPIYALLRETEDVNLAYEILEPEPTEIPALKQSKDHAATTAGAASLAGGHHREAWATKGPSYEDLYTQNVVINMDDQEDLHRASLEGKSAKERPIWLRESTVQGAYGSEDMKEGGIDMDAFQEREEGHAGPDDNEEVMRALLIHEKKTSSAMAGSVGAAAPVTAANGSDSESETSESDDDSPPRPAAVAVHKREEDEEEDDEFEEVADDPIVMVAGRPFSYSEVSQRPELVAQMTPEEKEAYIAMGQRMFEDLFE
Chain of UniProt P46976 (P46976 whole entry, looked up): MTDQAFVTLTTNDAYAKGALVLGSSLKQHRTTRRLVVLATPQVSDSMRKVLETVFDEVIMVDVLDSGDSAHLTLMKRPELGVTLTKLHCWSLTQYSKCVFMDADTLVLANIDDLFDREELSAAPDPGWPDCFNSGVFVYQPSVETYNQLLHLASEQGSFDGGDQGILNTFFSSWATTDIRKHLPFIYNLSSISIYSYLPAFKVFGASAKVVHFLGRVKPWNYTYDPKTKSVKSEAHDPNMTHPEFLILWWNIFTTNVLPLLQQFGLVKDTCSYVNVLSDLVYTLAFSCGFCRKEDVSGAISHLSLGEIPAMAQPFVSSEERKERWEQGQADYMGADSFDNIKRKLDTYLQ
Chain of UniProt O15347 (O15347 whole entry, looked up): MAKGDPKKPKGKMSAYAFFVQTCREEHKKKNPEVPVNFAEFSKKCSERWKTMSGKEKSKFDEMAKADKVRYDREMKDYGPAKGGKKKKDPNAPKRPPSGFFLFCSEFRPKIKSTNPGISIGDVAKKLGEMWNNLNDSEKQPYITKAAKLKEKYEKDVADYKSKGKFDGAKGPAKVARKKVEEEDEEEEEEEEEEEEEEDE
Chain of UniProt Q92522 (Q92522 whole entry, looked up): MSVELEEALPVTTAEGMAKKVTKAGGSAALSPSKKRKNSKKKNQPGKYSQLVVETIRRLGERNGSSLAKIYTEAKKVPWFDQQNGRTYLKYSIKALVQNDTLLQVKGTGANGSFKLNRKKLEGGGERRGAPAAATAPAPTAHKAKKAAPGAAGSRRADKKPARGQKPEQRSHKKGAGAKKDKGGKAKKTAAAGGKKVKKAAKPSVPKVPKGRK
Chain of UniProt P07910 (P07910 whole entry, looked up): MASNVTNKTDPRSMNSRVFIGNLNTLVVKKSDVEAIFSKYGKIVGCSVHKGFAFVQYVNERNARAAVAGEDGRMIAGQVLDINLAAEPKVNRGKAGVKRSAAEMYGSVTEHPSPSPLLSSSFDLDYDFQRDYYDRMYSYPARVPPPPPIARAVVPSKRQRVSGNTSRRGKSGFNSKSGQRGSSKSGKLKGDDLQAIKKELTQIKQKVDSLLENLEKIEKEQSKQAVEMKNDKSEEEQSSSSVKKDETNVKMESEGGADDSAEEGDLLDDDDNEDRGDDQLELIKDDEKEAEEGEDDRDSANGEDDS

| Target | log2 fold change [1] | log2 fold change (crizotinib) | log2 fold change [2] | log2 fold change [3] | log2 fold change (duvelisib) | log2 fold change (gandotinib) | log2 fold change (tozasertib) | log2 fold change [4] | log2 fold change (doramapimod) | log2 fold change (ispinesib) | log2 fold change (bafetinib) | log2 fold change [5] | log2 fold change (nilotinib) | log2 fold change [6] | log2 fold change (dasatinib) | log2 fold change [7] | log2 fold change [8] | log2 fold change [9] | log2 fold change (tipifarnib) | log2 fold change (mubritinib) |
| --- | --- | --- | --- | --- | --- | --- | --- | --- | --- | --- | --- | --- | --- | --- | --- | --- | --- | --- | --- | --- |
| HBQ1 (UniProt P09105) | -0.017 | 0.037 | 0.065 | -0.148 | 0.129 | -0.002 | 0.015 | -0.023 | -0.003 | 0.092 | 0.028 | 0.046 | 0.054 | -0.004 | 0.102 | -0.043 | 0.12 | 0.117 | -0.125 | 0.039 |
| FBL (UniProt P22087) | -0.054 | 0.075 | -0.266 | 0.379 | -0.084 | 0.124 | -0.043 | -0.01 | 0.279 | 0.097 | 0.29 | -0.039 | 0.094 | -0.017 | 0.454 | -0.01 | -0.337 | -0.097 | 0.301 | -0.241 |
| HSPA8 (UniProt P11142) | 0.003 | 0.039 | -0.048 | -0.009 | -0.026 | 0.014 | 0.01 | -0.003 | -0.008 | 0.028 | 0.008 | -0.008 | 0.081 | -0.001 | 0.03 | -0.003 | -0.029 | -0.003 | 0.037 | -0.002 |
| GBF1 (UniProt Q92538) | -0.032 | -0.131 | 0.023 | 0.08 | -0.028 | -0.197 | 0.039 | 0.041 | 0.059 | 0.012 | 0.014 | 0.081 | -0.117 | -0.109 | -0.113 | -0.001 | -0.079 | -0.049 | -0.15 | 0.093 |
| FUBP3 (UniProt Q96I24) | -0.076 | -0.046 | -0.083 | 0.065 | -0.002 | -0.106 | -0.028 | 0.013 | -0.025 | -0.049 | -0.035 | 0.009 | -0.051 | 0.035 | -0.024 | 0.167 | -0.059 | -0.045 | 0.014 | -0.052 |
| H1FX (UniProt Q92522) | -0.175 | 0.091 | -0.524 | 0.432 | -0.143 | 0.13 | 0.029 | 0.021 | 0.188 | -0.016 | 0.248 | 0.048 | 0.035 | 0.079 | 0.043 | 0.039 | -0.189 | -0.113 | 0.126 | -0.138 |
| GTF2E1 (UniProt P29083) | 0.008 | 0.02 | 0.118 | -0.088 | 0.035 | -0.011 | 0.046 | 0.059 | -0.03 | -0.028 | 0.014 | 0.037 | -0.112 | -0.168 | -0.173 | -0.032 | 0.02 | 0.093 | -0.13 | 0.05 |
| HNRNPC isoform 2 (UniProt P07910) | -0.176 | -0.061 | -0.239 | 0.532 | -0.076 | 0.197 | 0.05 | 0.125 | 0.088 | -0.35 | 0.159 | -0.228 | 0.054 | -0.099 | 0.425 | -0.286 | -0.431 | -0.173 | 0.596 | -0.268 |
| GDI1 (UniProt P31150) | 0.018 | 0.026 | 0.061 | -0.054 | 0.014 | -0.049 | 0.004 | -0.009 | -0.027 | 0.084 | 0.002 | 0.024 | 0.001 | 0.017 | -0.053 | -0.024 | 0.035 | 0.01 | -0.06 | 0.062 |
| HMGB3 (UniProt O15347) | 0.045 | 0.026 | -0.018 | -0.071 | 0.01 | 0.01 | 0.029 | -0.001 | 0.002 | 0.1 | -0.057 | -0.009 | 0.051 | -0.013 | 0.066 | 0.03 | 0.014 | -0.084 | -0.024 | 0.01 |
| GLB1 (UniProt P16278) | 0.024 | -0.221 (active) | -0.074 | 0.007 | -0.022 | 0 | 0.036 | -0.004 | 0.013 | -0.255 (active) | -0.418 (active) | -0.009 | 0.013 | 0.017 | 0.061 | 0.004 | -0.006 | 0.016 | 0.039 | -0.009 |
| FLNA (UniProt P21333) | 0.014 | -0.078 | -0.01 | 0.04 | -0.014 | -0.045 | 0.108 | 0.127 | -0.013 | -0.025 | 0.011 | 0.059 | -0.056 | -0.025 | -0.158 | 0.059 | -0.053 | 0.007 | -0.176 | 0.112 |
| IFRD2 isoform 2 (UniProt Q12894) | 0.352 | -0.047 | 0.396 | -0.035 | 0.024 | 0.155 | -0.123 | -0.059 | 0.052 | 0.089 | -0.083 | -0.019 | 0.153 | 0.047 | 0.028 | 0.236 | 0.07 | -0.176 | 0.08 | 0.073 |
| HIP1 (UniProt O00291) | 0.054 | -0.131 | 0.035 | -0.002 | 0.085 | 0.029 | -0.086 | 0.027 | 0 | -0.033 | -0.079 | -0.069 | -0.038 | 0.063 | 0.004 | -0.079 | -0.009 | -0.002 | -0.099 | 0.077 |
| GYG1 (UniProt P46976) | -0.223 | -0.037 | -0.15 | 0.018 | -0.057 | -0.12 | 0.072 | 0.09 | 0.072 | -0.12 | 0.237 | 0.035 | 0.635 (active) | -0.012 | 0.052 | -0.297 | -0.06 | -0.11 | -0.009 | -0.104 |
| FAM91A1 (UniProt Q658Y4) | -0.11 | -0.006 | 0.192 | -0.034 | -0.008 | -0.08 | 0.022 | -0.001 | -0.012 | 0.014 | -0.01 | 0.07 | -0.007 | 0.073 | -0.048 | 0.01 | 0.021 | -0.015 | -0.004 | 0.052 |
